Source: the supplement of paper PMC10849652
Targets with a hit are over-represented here; the source holds about 7,900 in all. About 0.6% of all pairs of compound and target were hits. Values without a mark were called inactive.

compound: c1cn2cc(-c3ccc4cn[nH]c4c3)nc(Nc3ccc(N4CCOCC4)cc3)c2n1 [entospletinib]; assay: log2 fold change, soluble protein after heating vs DMSO (PISA); higher = thermal stabilisation; K562 cells, 10 uM, 30 min; active = over 0.2 and 3.5 SD of the protein, either way, in both replicates (recomputed)
In short: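 K562 cells at 2×10^6 cells/mL were treated with 10 μM compound for 30 min. Aliquots were heated for 3 min across 48°C-58°C, pooled, and extracted in PBS with 0.5% NP-40 at 4°C; soluble protein was the supernatant after 21,000xg for 90 min. Soluble protein was quantified by TMTpro 16plex LC-MS/MS with channel sums equalised, and reported as log2 fold change in thermal stability against DMSO controls, with values from duplicates.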

Chain of UniProt O94913 (O94913 whole entry, looked up): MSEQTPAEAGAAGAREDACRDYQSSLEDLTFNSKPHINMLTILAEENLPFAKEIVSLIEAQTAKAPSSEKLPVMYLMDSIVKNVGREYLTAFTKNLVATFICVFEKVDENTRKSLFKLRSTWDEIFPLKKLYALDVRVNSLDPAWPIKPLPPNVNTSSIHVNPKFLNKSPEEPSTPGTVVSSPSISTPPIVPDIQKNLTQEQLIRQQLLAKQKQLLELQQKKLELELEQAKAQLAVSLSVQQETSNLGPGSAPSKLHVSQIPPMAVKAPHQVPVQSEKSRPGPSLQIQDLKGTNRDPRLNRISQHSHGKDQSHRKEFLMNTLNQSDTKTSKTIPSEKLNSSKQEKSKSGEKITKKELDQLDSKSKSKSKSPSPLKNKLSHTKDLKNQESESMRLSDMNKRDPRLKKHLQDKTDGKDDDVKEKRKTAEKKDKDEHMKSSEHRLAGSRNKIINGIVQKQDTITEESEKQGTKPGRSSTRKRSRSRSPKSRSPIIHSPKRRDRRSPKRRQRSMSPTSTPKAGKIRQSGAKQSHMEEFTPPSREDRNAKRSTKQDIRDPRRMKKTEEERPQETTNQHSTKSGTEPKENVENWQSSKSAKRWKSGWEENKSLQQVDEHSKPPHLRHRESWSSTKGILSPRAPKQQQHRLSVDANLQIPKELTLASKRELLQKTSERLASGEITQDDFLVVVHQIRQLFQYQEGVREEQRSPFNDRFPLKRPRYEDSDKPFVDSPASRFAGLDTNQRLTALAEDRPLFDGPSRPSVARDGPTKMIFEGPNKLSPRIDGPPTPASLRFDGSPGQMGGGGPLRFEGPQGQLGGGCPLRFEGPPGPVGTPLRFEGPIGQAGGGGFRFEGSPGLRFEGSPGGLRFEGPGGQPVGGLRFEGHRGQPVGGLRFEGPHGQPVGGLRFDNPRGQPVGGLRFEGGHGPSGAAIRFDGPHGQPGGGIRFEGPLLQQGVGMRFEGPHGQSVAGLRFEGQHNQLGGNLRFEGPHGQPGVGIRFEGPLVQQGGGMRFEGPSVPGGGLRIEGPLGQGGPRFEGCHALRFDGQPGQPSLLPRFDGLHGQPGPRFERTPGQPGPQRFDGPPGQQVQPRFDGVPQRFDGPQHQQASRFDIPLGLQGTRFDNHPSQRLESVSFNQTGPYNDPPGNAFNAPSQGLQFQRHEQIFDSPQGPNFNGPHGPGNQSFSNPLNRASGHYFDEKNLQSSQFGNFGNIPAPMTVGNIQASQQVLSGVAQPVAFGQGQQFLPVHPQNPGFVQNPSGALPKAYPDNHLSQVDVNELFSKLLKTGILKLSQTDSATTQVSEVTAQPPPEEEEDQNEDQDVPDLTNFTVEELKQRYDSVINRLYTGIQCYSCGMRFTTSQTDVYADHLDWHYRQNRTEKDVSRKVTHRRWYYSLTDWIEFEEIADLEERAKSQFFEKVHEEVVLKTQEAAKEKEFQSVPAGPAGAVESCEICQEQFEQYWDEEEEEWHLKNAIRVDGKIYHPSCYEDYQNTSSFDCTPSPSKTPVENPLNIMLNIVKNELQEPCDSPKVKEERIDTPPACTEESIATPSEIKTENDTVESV
Chain of UniProt Q9UHX1 (Q9UHX1 whole entry, looked up): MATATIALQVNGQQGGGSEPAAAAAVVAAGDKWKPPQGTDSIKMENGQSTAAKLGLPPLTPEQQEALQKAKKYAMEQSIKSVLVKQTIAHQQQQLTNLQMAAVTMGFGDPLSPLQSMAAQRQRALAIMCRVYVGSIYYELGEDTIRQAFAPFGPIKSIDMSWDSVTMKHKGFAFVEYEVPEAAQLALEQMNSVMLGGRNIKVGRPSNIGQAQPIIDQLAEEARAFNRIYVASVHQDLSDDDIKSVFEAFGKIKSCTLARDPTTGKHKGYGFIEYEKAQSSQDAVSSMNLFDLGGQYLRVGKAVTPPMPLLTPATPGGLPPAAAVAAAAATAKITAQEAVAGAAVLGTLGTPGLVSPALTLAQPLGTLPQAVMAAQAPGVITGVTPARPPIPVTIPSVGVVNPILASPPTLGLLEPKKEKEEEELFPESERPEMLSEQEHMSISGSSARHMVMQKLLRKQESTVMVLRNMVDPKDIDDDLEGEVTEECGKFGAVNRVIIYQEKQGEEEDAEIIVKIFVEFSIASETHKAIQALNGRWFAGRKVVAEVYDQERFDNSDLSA
Chain of UniProt P29590 (P29590 whole entry, looked up): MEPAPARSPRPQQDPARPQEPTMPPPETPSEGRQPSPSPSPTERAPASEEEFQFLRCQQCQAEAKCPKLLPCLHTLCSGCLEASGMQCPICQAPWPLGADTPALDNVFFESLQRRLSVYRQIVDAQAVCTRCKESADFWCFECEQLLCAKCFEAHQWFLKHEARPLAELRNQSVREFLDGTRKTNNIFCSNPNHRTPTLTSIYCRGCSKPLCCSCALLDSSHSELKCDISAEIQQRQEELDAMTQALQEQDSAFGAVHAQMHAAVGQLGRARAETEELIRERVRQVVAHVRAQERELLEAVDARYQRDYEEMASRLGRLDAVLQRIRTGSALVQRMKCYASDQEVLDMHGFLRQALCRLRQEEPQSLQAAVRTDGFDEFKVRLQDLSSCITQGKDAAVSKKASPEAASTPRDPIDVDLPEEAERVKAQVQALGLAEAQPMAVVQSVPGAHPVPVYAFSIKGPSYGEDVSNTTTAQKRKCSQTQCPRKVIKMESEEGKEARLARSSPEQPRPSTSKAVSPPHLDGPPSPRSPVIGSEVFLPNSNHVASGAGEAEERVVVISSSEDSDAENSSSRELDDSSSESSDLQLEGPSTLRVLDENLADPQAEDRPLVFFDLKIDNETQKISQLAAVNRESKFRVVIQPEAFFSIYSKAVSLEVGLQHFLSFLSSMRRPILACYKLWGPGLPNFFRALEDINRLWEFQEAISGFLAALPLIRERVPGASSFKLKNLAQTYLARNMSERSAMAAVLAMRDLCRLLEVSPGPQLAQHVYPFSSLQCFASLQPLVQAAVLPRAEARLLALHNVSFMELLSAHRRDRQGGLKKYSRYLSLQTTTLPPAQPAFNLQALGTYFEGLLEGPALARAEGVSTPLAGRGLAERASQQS
Chain of UniProt O75340 (O75340 whole entry, looked up): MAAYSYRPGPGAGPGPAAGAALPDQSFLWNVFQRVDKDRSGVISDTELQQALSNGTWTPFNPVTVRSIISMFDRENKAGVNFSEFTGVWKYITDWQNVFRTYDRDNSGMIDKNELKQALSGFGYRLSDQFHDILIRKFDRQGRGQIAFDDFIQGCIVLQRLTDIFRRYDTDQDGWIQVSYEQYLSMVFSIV
Chain of UniProt Q8IZL8 (Q8IZL8 whole entry, looked up): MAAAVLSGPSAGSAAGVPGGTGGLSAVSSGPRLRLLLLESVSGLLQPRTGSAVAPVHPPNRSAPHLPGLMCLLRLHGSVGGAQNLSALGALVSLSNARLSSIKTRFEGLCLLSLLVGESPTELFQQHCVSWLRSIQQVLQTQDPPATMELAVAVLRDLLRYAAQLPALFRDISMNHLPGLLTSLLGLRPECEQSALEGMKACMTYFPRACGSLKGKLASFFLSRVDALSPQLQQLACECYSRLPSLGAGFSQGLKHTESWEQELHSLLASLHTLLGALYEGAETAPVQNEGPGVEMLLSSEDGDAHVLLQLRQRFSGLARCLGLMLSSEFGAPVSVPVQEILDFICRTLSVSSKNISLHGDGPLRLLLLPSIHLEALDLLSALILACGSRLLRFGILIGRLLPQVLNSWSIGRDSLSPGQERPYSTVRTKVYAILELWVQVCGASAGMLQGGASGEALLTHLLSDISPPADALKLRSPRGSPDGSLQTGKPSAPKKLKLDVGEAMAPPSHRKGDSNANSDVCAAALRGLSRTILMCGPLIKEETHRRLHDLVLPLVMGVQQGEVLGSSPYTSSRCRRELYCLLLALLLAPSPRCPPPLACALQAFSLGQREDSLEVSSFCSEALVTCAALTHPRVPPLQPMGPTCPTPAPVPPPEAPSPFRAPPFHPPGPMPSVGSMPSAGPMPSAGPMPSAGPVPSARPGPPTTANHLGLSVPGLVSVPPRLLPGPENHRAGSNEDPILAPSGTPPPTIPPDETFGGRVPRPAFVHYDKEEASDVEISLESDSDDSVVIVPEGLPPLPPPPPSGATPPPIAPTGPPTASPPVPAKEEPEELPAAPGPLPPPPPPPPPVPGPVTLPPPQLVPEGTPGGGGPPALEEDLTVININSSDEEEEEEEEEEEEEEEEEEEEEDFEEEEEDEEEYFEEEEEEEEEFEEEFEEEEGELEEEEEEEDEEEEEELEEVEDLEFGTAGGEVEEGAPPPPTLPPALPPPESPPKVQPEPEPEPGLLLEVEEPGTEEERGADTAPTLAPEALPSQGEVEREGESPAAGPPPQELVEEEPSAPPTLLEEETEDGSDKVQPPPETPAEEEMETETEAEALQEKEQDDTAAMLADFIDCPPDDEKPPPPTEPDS

Row | Target | log2 fold change
1 | PRKAB2 (UniProt O43741) | -0.12
2 | PLBD1 (UniProt Q6P4A8) | 0.011
3 | PCLAF (UniProt Q15004) | -0.132
4 | PDCD6 (UniProt O75340) | 0.024
5 | PCF11 (UniProt O94913) | -0.745 (active)
6 | PLCB3 (UniProt Q01970) | 0.028
7 | PDPK1 (UniProt O15530) | -0.037
8 | PPP4R3B (UniProt Q5MIZ7) | -0.064
9 | PELP1 (UniProt Q8IZL8) | -0.041
10 | PNPLA8 (UniProt Q9NP80) | -0.015
11 | PRKCA (UniProt P17252) | -0.054
12 | PPIL2 (UniProt Q13356) | -0.027
13 | PML (UniProt P29590) | 0.073
14 | PLA2G15 (UniProt Q8NCC3) | -0.063
15 | PRKAR1B (UniProt P31321) | 0.231
16 | PKN1 isoform 2 (UniProt Q16512) | 0.014
17 | PNN (UniProt Q9H307) | 0.172
18 | POLB (UniProt P06746) | -0.156
19 | PSPC1 (UniProt Q8WXF1) | 0.034
20 | PSMB6 (UniProt P28072) | 0.008

Row | Target | log2 fold change
21 | PTPN12 (UniProt Q05209) | -0.041
22 | PPP1R14A (UniProt Q96A00) | 0
23 | PUM1 isoform 3 (UniProt Q14671) | 0.045
24 | PARP1 (UniProt P09874) | -0.092
25 | PTGFRN (UniProt Q9P2B2) | -0.007
26 | PRPSAP2 (UniProt O60256) | -0.008
27 | PRIM1 (UniProt P49642) | 0.062
28 | PIK3R1 (UniProt P27986) | -0.045
29 | POLR2E (UniProt P19388) | 0.032
30 | PPIL4 (UniProt Q8WUA2) | 0.035
31 | PKN2 (UniProt Q16513) | 0.007
32 | PKM isoform 2 (UniProt P14618) | 0.128
33 | PUF60 (UniProt Q9UHX1) | -0.017
34 | PFDN1 (UniProt O60925) | -0.089
35 | PPP6R1 (UniProt Q9UPN7) | 0.033
36 | PNPLA4 (UniProt P41247) | 0.003
37 | PRKCG (UniProt P05129) | 0.044
38 | PDE4DIP isoform 4 (UniProt Q5VU43) | 0.018
39 | PMPCB (UniProt O75439) | -0.043
